hgDAF-12 ag: activates the H. glycines DAF-12 receptor ligand-binding domain; HEK293 GAL4-hgDAF12 UAS-luciferase reporter, agonist luminescence; normalized to butyrate control; activation, % at 6.8 µM; 370,000 tested, 1.8% active;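 active = activation above a cutoff set at the mean of all screened compounds plus 3 SD, cut at about 10% in these data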
ssDAF-12 act: S. stercoralis DAF-12 activation, primary screen | HEK293 ssDAF-12/GRIP1 lit1-tk-luc reporter, luminescence; % of 3 µM dafachronic acid response | activation, % at 6.8 µM | 370,000 tested, 1% active;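 active = activation above the mean over all tested compounds plus 3 SD, cut at about 0.9% in these data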
DAX1 inh-1: NR0B1 (DAX1) inhibition; 340,000 tested, 0.99% active; P51843; HEK293 Gal4-DAX1 luciferase reporter, luminescence; inhibition, % at 6.75 µM; AID 504766;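 active = inhibition above the mean over all tested compounds plus 3 SD, cut at about 4.2% in these data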;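 also: inhibition shows as a rise in luminescence from relieved DAX1 repression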
AHR activator: activators of human aryl hydrocarbon receptor; AID 2796; activation, % at 5 µM; 320,000 tested, 2.5% active; AHR-responsive luciferase reporter cells, luminescence; P35869; in the data active = activation above about 47%
Target sequence (P35869 whole entry, looked up): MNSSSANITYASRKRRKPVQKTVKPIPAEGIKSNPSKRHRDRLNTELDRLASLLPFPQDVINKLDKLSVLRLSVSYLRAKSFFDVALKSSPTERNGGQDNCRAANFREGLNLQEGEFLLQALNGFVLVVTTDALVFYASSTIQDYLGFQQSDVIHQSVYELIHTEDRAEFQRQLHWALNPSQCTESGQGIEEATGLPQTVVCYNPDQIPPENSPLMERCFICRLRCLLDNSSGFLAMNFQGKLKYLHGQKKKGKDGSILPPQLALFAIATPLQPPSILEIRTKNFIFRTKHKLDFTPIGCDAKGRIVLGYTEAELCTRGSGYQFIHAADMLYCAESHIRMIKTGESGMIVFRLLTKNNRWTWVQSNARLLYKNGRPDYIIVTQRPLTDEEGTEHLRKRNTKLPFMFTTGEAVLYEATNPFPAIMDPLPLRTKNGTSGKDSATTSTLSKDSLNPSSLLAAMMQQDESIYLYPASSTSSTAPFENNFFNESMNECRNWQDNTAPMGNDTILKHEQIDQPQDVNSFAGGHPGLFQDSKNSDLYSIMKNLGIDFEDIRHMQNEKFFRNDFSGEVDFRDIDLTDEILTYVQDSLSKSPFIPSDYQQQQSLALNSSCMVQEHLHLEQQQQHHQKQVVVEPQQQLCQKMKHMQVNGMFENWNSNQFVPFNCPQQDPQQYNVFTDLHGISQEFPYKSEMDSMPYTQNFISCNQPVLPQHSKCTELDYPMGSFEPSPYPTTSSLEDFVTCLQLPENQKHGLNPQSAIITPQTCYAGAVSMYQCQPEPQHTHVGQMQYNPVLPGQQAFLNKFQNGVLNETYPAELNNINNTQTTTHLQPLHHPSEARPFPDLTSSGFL
DAX1 inh-2: DAX1 (NR0B1) inhibition, primary screen; HEK293T StAR-luciferase reporter, SF-1/DAX-1 repression relief; inhibition, % at 6.8 µM; 370,000 tested, 1.1% active; AID 652010;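 active = inhibition above the mean over all tested compounds plus 3 SD, cut at about 3.6% in these data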;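 also: higher inhibition means more luminescence from relief of DAX-1 repression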
hcDAF12 agonist: activates DAF-12 receptor from parasite H. contortus | HEK293 hcDAF-12 lit1-tk-luc reporter, luminescence; 0% DMSO, 100% Δ7-dafachronic acid | activation, % at 6.8 µM | 370,000 tested, 1.4% active | AID 652067;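 active = activation above the mean of all tested compounds plus 3 SD, cut at about 5.5% in these data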
Large screens that a line does not name were inactive. Shown are actives, neighbours in structure and some others; about 5.7% of the full set was active somewhere.

Cc1cc(C)cc(NCc2cc(=O)oc3cc(-c4ccccc4)c(O)cc23)c1	AHR activator 50
O=C(NC(=O)c1ccccc1)Nc1ccccc1	hgDAF-12 ag 12, ssDAF-12 act 1.3, hcDAF12 agonist 6.2
CCc1noc(C)c1C(=O)N1CCN(S(=O)(=O)c2c(C)c(C)cc(C)c2C)CC1	none
Cc1cc(NC(=O)Cn2nc(C)c([N+](=O)[O-])c2C)no1	none
Cn1cnc2cc(NCc3cccs3)ccc21	AHR activator 49.6
COc1ccc(OC)c(N)c1	DAX1 inh-1 5.1
O=C(Nc1ccc(NC(=S)NC(=O)c2ccco2)cc1)c1ccccc1	none
N#Cc1ccccc1OCC(=O)NC(=O)NCc1ccccc1	none
CC1=C(C(N)=O)C(c2cccs2)n2ncnc2N1 (configuration not stated)	none
Cc1cc(C(=O)COC(=O)C2=NNC(=O)CC2)c(C)n1CCc1ccccc1	AHR activator 69
CCCC[C@@H]1CNC(=O)C(=O)N1CCCCC1CCCCC1	none (no result: DAX1 inh-1, AHR activator)
O=C(O)c1ccc(NC(=O)c2ccccc2NC(=O)c2cccc(F)c2)cc1	none
COc1cc(Cn2nnc3ccccc32)cc(Br)c1O	none
Clc1ccc(SCc2cc(-c3ccccc3)on2)cc1	none
CCOC(=O)c1c(C)oc2c1c(C=NCc1ccccn1)c(O)c1ccccc12	none (no result: AHR activator)
O=C(Nc1nc2ccccc2c2nc3ccccc3n12)c1ccc(F)cc1	none (no result: hgDAF-12 ag, ssDAF-12 act, DAX1 inh-1, DAX1 inh-2, hcDAF12 agonist)
CCOc1ccc(N(C(=O)CNC(=O)c2ccco2)C(C(=O)NC2CCCC2)c2cccnc2)cc1 (configuration not stated)	DAX1 inh-1 5.9
COc1ccc(NC(=O)Nc2cc3oc4ccccc4c3cc2OC)cc1	AHR activator 73.6
O=C(Nc1ccc([N+](=O)[O-])cc1)C(Cc1ccccc1)N1C(=O)c2cccc3cccc(c23)C1=O (configuration not stated)	ssDAF-12 act 1.4
Cc1nnc(NCc2ccco2)s1	none
COc1ccc(C(C#N)=Cc2ccc(N(C)CCC#N)cc2)cc1	none (no result: AHR activator)
COc1ccccc1OCC(=O)Nc1ccc(S(=O)(=O)Nc2cc(C)on2)cc1	ssDAF-12 act 1.2
Cc1cnc(NC(=O)c2ccc3c(c2)OCCO3)s1	none
COc1ccc(CC2(C)OC(c3ccccc3)=NN2C(C)=O)cc1 (configuration not stated)	none
O=C1CS/C(=N/N=C/c2c[nH]c3ccccc23)N1	AHR activator 78 (no result: DAX1 inh-1)
O=C1NC2=C(C(=O)OC2)C(c2ccc(OC(F)(F)F)cc2)N1 (configuration not stated)	none
C/C(=N\Nc1ccccc1)c1cccc(N)c1	none (no result: AHR activator)
C(=N\n1cnnc1)/c1cccc(OCCOc2ccccc2)c1	AHR activator 64
C#CCn1c(O)c(N=NC(=O)C(O)c2ccccc2)c2ccccc21 (configuration not stated)	AHR activator 67
COc1ccccc1Nc1nc(-c2sc(NC(=O)CC(C)C)nc2C)cs1	AHR activator 71
CN(C)CCCCCCN(C)C	none (no result: DAX1 inh-1, AHR activator)
CCn1c(=N)n(CC(O)c2ccco2)c2ccccc21 (configuration not stated)	none
O=C1c2ccccc2/C(=C\c2ccc(O[C@@H]3CCCCO3)cc2)N1c1ccccc1	hgDAF-12 ag 11 (no result: DAX1 inh-1, AHR activator)
COc1cccc(-c2nn(C)c3sc(C(=O)NCc4ccc5c(c4)OCO5)cc23)c1	AHR activator 50.3
Cc1cc(NC(=O)CCC(=O)N(Cc2ccco2)C2(C(=O)NC3CCCCC3)CCCC(C)C2)no1 (configuration not stated)	none
CCc1cc(/C(Cc2ccccn2)=N\Nc2ccccc2)c(O)cc1O	AHR activator 77
O=[N+]([O-])c1cccc(-c2nc(NCc3ccccc3)c3ccccc3n2)c1	AHR activator 88.1
COc1ccc(CN=CC2=C(O)CNC2=O)cc1	none
CC(C)n1cc(/C=C2/SC(=O)N(CC(=O)N3CCCC3)C2=O)c2ccccc21	none
O=C(NC(=S)Nc1ccccc1[N+](=O)[O-])c1ccccc1Cl	none
O=C(N[C@H](C(=O)N1CCC[C@H]1C(=O)NCCc1ccccc1Cl)c1ccccc1)C1CCCC1	none (no result: DAX1 inh-1, AHR activator)
Cc1ccc2c3c(cccc13)-c1ccccc1C2=O	none
COC(=O)c1c(-c2ccc(OC)cc2)oc2ccccc12	none
COc1cccc(Nc2nc(-c3sc(NC(=O)CC(C)C)nc3C)cs2)c1	AHR activator 51
CN(CC(=O)Nc1ccc(F)cc1)C(=O)CSc1nncs1	DAX1 inh-2 3.9
Cc1ccc2cccc(NS(=O)(=O)c3ccccc3)c2n1	AHR activator 71 (no result: DAX1 inh-1)
O=C(N/N=C/c1ccc2cccc(OCc3ccccc3)c2n1)c1ccc(Br)cc1	AHR activator 69
CCCn1c2ccc(/C(C)=N\O)cc2c2cc(/C(C)=N/O)ccc21	AHR activator 48.0
Cc1cc(C)nc(NC2=NCC(=O)N2c2cccc(Cl)c2)n1	AHR activator 65.2
O=C(OCN1C(=O)c2ccccc2C1=O)c1cc(S(=O)(=O)N2CCOCC2)ccc1F	none (no result: AHR activator)
O=C(c1cc(-c2ccc(O)cc2)on1)N1CCN(c2ccccc2)CC1	none
O=C(N/N=C/c1ccsc1)c1cc(-c2cccs2)nc2ccccc12	none
O=C(NS(=O)(=O)Nc1ccccn1)c1c[nH]c2ccccc12	ssDAF-12 act 1.0
CCOC(=O)c1ccc(-c2ccc3c(c2)CCC3)nc1C	hcDAF12 agonist 5.6
COCCCN(CC(=O)Nc1ccc(N2CCOCC2)cc1)S(=O)(=O)c1ccccc1	none
CCCC/C=C1/[C@@H](CC)N(Cc2ccc(OC)cc2OC)C2=N[C@@H](c3ccccc3)CC(=O)N21	none (no result: DAX1 inh-1, AHR activator, DAX1 inh-2)
O=C(NC(C(=O)c1ccccc1)n1c(=O)cc[nH]c1=S)c1ccccc1 (configuration not stated)	none
O=C(NCC(=O)N(c1ccccc1)C(C(=O)NC1CCCC1)c1cccnc1)c1ccco1 (configuration not stated)	none
COc1cccc(-c2sc3ccc(OC)cc3c2C#CCCO)c1	AHR activator 69
COc1ccc(-c2cc3ccccc3n2CC(O)CN2CCC(C)CC2)cc1 (configuration not stated)	hcDAF12 agonist 5.7
CCOc1ccc2ccccc2c1CNc1nnnn1CC	DAX1 inh-1 4.9
CC1CCCCC1NC(=O)C1CCN(S(=O)(=O)c2ccc3c(c2)CCC(=O)N3)CC1 (configuration not stated)	DAX1 inh-1 5.1
COc1ccc(C(=O)N/C(=C\c2ccco2)C(=O)OCc2ccco2)cc1	DAX1 inh-1 5.5

Screens: PubChem BioAssay, The Scripps Research Institute Molecular Screening Center
